B2AR arrestin – qHTS assay of beta-arrestin-biased ligands of beta2-adrenergic receptor; actives 0.02% (n = 330,000); AID 492947, 2010; Potency, µM (doses to about 46.1 µM), for inactives: top-dose activation, hits mostly activators; Beta-2 adrenergic receptor (Homo sapiens), P07550; beta-arrestin recruitment to beta2AR, cell-based reporter;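 note: 0% = DMSO controls and full agonism = EC100 isoproterenol or metaproterenol; nearly all actives have a fitted effect of over 65% in size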
RORgamma inh – qHTS for inhibitors of ROR gamma transcriptional activity | Drosophila S2 Gal4-RORgamma UAS-luciferase reporter, 20 h | Nuclear receptor ROR-gamma (Mus musculus), P51450 | actives 5.4% (n = 310,000) | Potency, µM (series often up to 53.6 µM), for inactives: top-dose activity change, negative = inhibition, hits mostly inhibitors; note: nearly all actives have a fitted effect of over 60% in size
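Read-out: Photinus luciferase luminescence; inhibitors lower reporter signal. Insect Schneider cells with Gal4-ROR gamma fusion under metallothionein promoter, UAS reporter; 700 uM final copper sulfate induction, 20 hr, ambient temperature.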
VP16 counter – VP16 counterscreen qHTS for inhibitors of ROR gamma transcriptional activity; Drosophila S2 Gal4-VP16 UAS-luciferase, luminescence, 20 h; Potency, µM (series often up to 53.6 µM), for inactives: at the highest dose activity, negative = inhibition, most hits filed as inhibitors; actives 3.5% (n = 310,000); AID 2546, 2010;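 note: Gal4-VP16 expression switched on by copper sulfate through the metallothionein promoter; nearly all actives have a fitted effect of over 50% in size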
NPSR antag – qHTS Assay for Antagonists of the Neuropeptide S Receptor: cAMP Signal Transduction | CHO-NPSR cells, cAMP TR-FRET, antagonist mode | Potency, µM (top dose mostly 38.3 µM), for the others: at the top dose activity change, negative = inhibition, actives largely listed as inhibitors | Q6W5P4 | AID 1461, 2008 | actives 1% (n = 220,000); note: nearly all actives have a fitted effect of over 50% in size
Target sequence (Q6W5P4 whole entry, looked up): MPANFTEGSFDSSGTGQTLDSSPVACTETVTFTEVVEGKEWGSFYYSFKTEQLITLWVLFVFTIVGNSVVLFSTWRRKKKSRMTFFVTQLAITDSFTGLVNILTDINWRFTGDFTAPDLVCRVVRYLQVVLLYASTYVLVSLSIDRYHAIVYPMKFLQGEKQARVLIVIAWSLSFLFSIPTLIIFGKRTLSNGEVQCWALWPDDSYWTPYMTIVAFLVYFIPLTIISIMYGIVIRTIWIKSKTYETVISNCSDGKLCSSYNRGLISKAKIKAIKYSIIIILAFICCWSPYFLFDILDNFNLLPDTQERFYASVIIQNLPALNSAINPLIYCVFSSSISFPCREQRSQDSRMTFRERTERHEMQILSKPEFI
Active calls of the source: *; u = inconclusive; x = not tested or not shown; [ ] = remark or other dose. Only some compounds are listed: those with a hit (about 5.7% of all), similar ones and a draw of the others. Calls come from the whole dose curve; as a rule, active = well fitted curve in the direction sought with a large enough effect; inconclusive = small, poorly fitted or top-dose-only effect, or another doubt; inactive = no such curve, though single readings can be large; an effect the other way counts as inactive or inconclusive. Unless noted, % is set by controls: 0 for no effect and ±100 for the full control effect; potency is the fitted concentration of half-maximal effect.

SMILES | B2AR arrestin | RORgamma inh | VP16 counter | NPSR antag
ON=C1CCCCC1 | x | 28% | -1% | x
COc1cc2c(cc1OC)n(CC(=O)NC1CCCCCC1)n1c(C)cc(=O)nc21 | 1% | 10% | -5% | x
CC(=O)c1ccc(NC(=S)NC(C)CCc2ccccc2)cc1 (centres undefined) | 0% | 7.9µM* | 20µM* | 26%
Cc1cccc(NC(=S)NN(Cc2ccccc2)c2ccccc2)c1C | -1% | 3.5µM* | 3.5µM* | -29%[46.1 µM]
COc1cc(C(CCN2CCCC(C)C2)c2c(OC)cc(OC)c3c(C)cc(=O)oc23)cc(OC)c1OC (centres undefined) | x | 1% | -10% | x
COc1ccc(OC)c(NS(=O)(=O)Cc2ccccc2)c1 | 0% | 0% | -4% | 2%[46.1 µM]
CCCCCC(=O)Nc1sc(C)c(C)c1C#N | 3% | 24% | 15% | -30%
Cc1ccc(-c2nn(-c3ccccc3)cc2/C=N/NC(=O)c2ccc(Br)o2)cc1 | 0% | 2.8µM* | 4µM* | 7.9µM*
C#CCSc1cc(C(F)(F)F)nc(-c2ccccn2)n1 | 0% | 10µM* | -6% | 12%
CC(C)Cc1nc2ccccc2n1CCc1ccccc1 | 0% | 8.9µM* | u | -14%
Cc1nc(SCC(=O)Nc2ccccc2)c2oc3ccccc3c2n1 | -1% | 11% | -8% | u
COc1ccc(C(=O)Nc2ccccc2C(=O)N/N=C/c2ccco2)cc1 | 0% | 2µM* | 10µM* | -18%
CN1CC(=O)NC1=NC(=O)c1cc(F)c(F)cc1Cl | 1% | 10µM* | u | 0%[46.1 µM]
Nc1nc(Sc2c([N+](=O)[O-])cc(C(F)(F)F)cc2[N+](=O)[O-])n[nH]1 | -2% | 10µM* | 16µM* | u
Cn1ncc2c(NNC(=O)Cc3ccccc3)ncnc21 | -2% | 16% | -7% | 22%
CC(C)CC(=O)NC(=S)Nc1cc(C(F)(F)F)ccc1N1CCOCC1 | 0% | 7.9µM* | 7.1µM* | -43%
O=C(NCc1ccc(Cl)cc1)[C@@H]1CCCN1S(=O)(=O)c1ccc(Cl)cc1 | -1% | x | x | x
CCc1ccc(Nc2nnc(SCC(=O)Nc3ccc(C(=O)O)cc3)s2)cc1 | 0% | 5µM* | 7.1µM* | 1%
O=C(O)C1CCN(c2nc(-c3ccccc3)nc3c2oc2ccccc23)CC1 | -1% | -3% | -3% | -15%[46.1 µM]
CC(C)C[C@H](NC(=O)[C@@H]1CCCN1C(=O)[C@H](Cc1ccccc1)NC(=O)[C@H](C)NC(=O)[C@H](CCC(=O)O)NC(=O)[C@H](C)NC(=O)[C@H](CO)NC(=O)[C@H](CCC(=O)O)NC(=O)[C@H](CC(=O)O)NC(=O)[C@H](CCC(=O)O)NC(=O)[C@H](C)NC(=O)CNC(=O)[C@H](CC(N)=O)NC(=O)[C@@H]1CCCN1C(=O)[C@H](Cc1ccc(O)cc1)NC(=O)[C@@H](NC(=O)[C@H](CCCCN)NC(=O)[C@@H](NC(=O)[C@@H]1CCCN1C(=O)[C@@H](N)CCCNC(=N)N)C(C)C)C(C)C)C(=O)N[C@@H](CCC(=O)O)C(=O)N[C@@H](Cc1ccccc1)C(=O)O | x | -8% | 2% | x
COc1ccc(NC(=O)c2cnn(-c3ccccc3)c2C)cc1OC | 0% | 44% | 13% | x
CC(=O)Nc1ccc(S(=O)(=O)N[C@@H](C)C(=O)OCc2ccc(Cl)cc2)cc1 | -1% | -6%[10 µM] | -5% | -2%
CCOC(=O)c1cnc(-n2nc(C)cc2C)nc1Oc1ccccc1F | -1% | 5µM* | u | -14%
S=C(NCc1ccco1)Nc1ccccc1 | -1% | 8.9µM* | u | -8%
CC(C)COc1ccc(-c2nn(-c3ccccc3)cc2C(=O)Nc2nccs2)cc1 | 0% | 2.5µM* | 4.5µM* | -28%[46.1 µM]
